Source: PubChem BioAssay (NCI)
This is part of a sample that, as a whole, favours compounds with a hit. Of some 83,000 tested, about 20% had one in any assay.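 Values shown are percent growth following 48 h exposure of cells in 96-well plates to a single concentration of compound; below 10 was considered active.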 Values without a mark were called inactive. Calls of active or inactive are those of the source.

Experiments:
Assay in all cases: NCI-60 one-dose screen, 48 h (100 = growth as untreated, 0 = no growth, -100 = all killed)
SR leukemia = settings: 10 µM unless noted
RPMI-8226 leukemia = settings: 10 µM
OVCAR-8 ovarian = settings: 10 µM unless noted
OVCAR-5 ovarian = settings: 10 µM unless noted
OVCAR-4 ovarian = settings: 10 µM unless noted
SK-OV-3 ovarian = settings: 10 µM
IGROV1 ovarian = settings: 10 µM unless noted
OVCAR-3 ovarian = settings: 10 µM unless noted
HS 578T breast = settings: 10 µM unless noted
NCI/ADR-RES ovarian = settings: 10 µM unless noted
T-47D breast = settings: 10 µM
BT-549 breast = settings: 10 µM unless noted
MDA-MB-435 melanoma = settings: 10 µM unless noted
SW-620 colon = settings: 10 µM unless noted
MCF7 breast = settings: 10 µM unless noted
HCT-116 colon = settings: 10 µM unless noted
HCC-2998 colon = settings: 10 µM unless noted
KM12 colon = settings: 10 µM unless noted

| SMILES | growth (SR leukemia) | growth (RPMI-8226 leukemia) | growth (OVCAR-8 ovarian) | growth (OVCAR-5 ovarian) | growth (OVCAR-4 ovarian) | growth (SK-OV-3 ovarian) | growth (IGROV1 ovarian) | growth (OVCAR-3 ovarian) | growth (HS 578T breast) | growth (NCI/ADR-RES ovarian) | growth (T-47D breast) | growth (BT-549 breast) | growth (MDA-MB-435 melanoma) | growth (SW-620 colon) | growth (MCF7 breast) | growth (HCT-116 colon) | growth (HCC-2998 colon) | growth (KM12 colon) |
| --- | --- | --- | --- | --- | --- | --- | --- | --- | --- | --- | --- | --- | --- | --- | --- | --- | --- | --- |
| COC(=O)/C=C1/CCC2C3CCC4=CC(=O)C(Br)CC4(C)C3C(=O)CC12C (centres undefined) | 33% | 61.1% | 63.1% | 112% | 67.8% | 103% | 25.1% | 89.5% | 86.7% | 81.7% | 54.8% | 95.9% | 76.3% | 69.2% | 42.3% | 47.9% | 62.1% | 81.1% |
| C=C(C)CCCC(C)CC#N (centres undefined) | 90.8% | 102% | 106% | 103% | 105% | 103% | 107% | 99.8% | 110% | 107% | 92.7% | 95.9% | 104% | 115% | 99.3% | 97.5% | 104% | 95% |
| CCOC(=O)C1=C(C)N2C(=NC3=C(CCCC/C3=C\c3cc(OC)c(OC)c(OC)c3)C2c2cc(OC)c(OC)c(OC)c2)S1 (centres undefined) | 47.4% | 32.7% | 63.6% | 85.6% | 69.3% | 77.8% | 71.6% | 64.5% | 96.1% | 62.1% | 45.9% | 55.1% | 68.4% | 82.5% | 60.9% | 68% | 85% | 67.5% |
| Nc1c(Br)cc(Br)cc1-c1n[nH]c(=O)[nH]c1=O | 7.84% (active) | 99.6% | 105% | 97.2% | 98.5% | 93.4% | 105% | 113% | 78.3% | 103% | 103% | 101% | 99.2% | 96.9% | 99.8% | 107% | 111% | 99.8% |
| O=C1c2ccccc2C(=O)c2c(Nc3ccc(CCO)cc3)ccc(O)c21 | -5.4% (active) | 46.5% | 74.1% | 105% | 72.5% | 73.5% | 45.4% | 122% | -21.7% (active) | 82% | 33.2% | 53.3% | 88.4% | 65.8% | 33.7% | 68.6% | 66.8% | 76.2% |
| Nc1cc(Br)c(-c2nnc(CCC(=O)c3nc4ccccc4[nH]3)o2)c(Br)c1 | 18.5% | 79.6% | 95.2% | 97.2% | 82.4% | 81.8% | 76.8% | 49.1% | 99.6% | 89.6% | 72.6% | 40.6% | 5.71% (active) | 72.1% | 18.9% | 53.3% | 78% | 69% |
| O=C1CC2c3cc(-c4cc5ccccc5o4)ccc3CCN2C(=O)N1c1ccccc1 (centres undefined) | 57.6% | 68.1% | 88.4% | 97.9% | 84.7% | 80% | 84.6% | 99.3% | 107% | 81.4% | 57.4% | 92.2% | 89.3% | 111% | 88.6% | 75.3% | 110% | 101% |
| CNc1ccc(Br)cc1-c1n[nH]c(=O)[nH]c1=O | 103% | 104% | 100% | 98.3% | 90.9% | 102% | 106% | 116% | 84.1% | 105% | 109% | 99.9% | 98.8% | 92.9% | 90.2% | 98.2% | 107% | 111% |
| COc1cc(/C=C/c2cc(/C=C/c3ccc(O)c(OC)c3)n(-c3ccccc3)n2)ccc1O | -13.9% (active) | -33.6% (active) | -13.1% (active) | -7.74% (active) | 4.49% (active) | -53.1% (active) | -21.2% (active) | -46.9% (active) | -13% (active) | 3.18% (active) | -23.9% (active) | -47.2% (active) | -67.3% (active) | -22.7% (active) | -5.71% (active) | -5.83% (active) | 5.82% (active) | -28% (active) |
| CC1(C)N=C(N)N=C(N)N1c1cccc(/C=C/C=C/c2cccc([N+](=O)[O-])c2)c1 | 37% | 8.42% (active) | 84.1% | 44.7% | 65.3% | 83.3% | 35.3% | 30.1% | 95% | 108% | 78.1% | 46.1% | 23.3% | 44.6% | 57.9% | 24.7% | 45.1% | 35.5% |
| COc1ccc(/C=C2\CN(Cc3cn(CCCNc4ccnc5cc(Cl)ccc45)nn3)C/C(=C\c3ccc(OC)cc3)C2=O)cc1 | -6.55% (active) | 18% | 1.09% (active) | 120% | 55.1% | 70.7% | 65% | 68.7% | 81.5% | 50.7% | 102% | 44.3% | 60.2% | 46.4% | 43.5% | 44.5% | 95.1% | 45.4% |
| O=C(Nc1ccc(Cl)c(Cl)c1)NC(CO)(CO)CO | 101% | 96.7% | 96.8% | 94.7% | 110% | 95.5% | 100% | 104% | 96% | 100% | 96% | 93.8% | 95.8% | 101% | – | 101% | 102% | 97.7% |
| Cc1ccc2c(N/N=C\c3ccco3)cc(C)nc2n1 | -8.66% (active) | 64.7% | 69.6% | 80.4% | 46.9% | 98.6% | 49% | 88% | 86.3% | 71.8% | 37.4% | 87.7% | 36.6% | 39.5% | 71.8% | 21.5% | 65.4% | 74.8% |
| COc1ncnc2c1ncn2C/C(Br)=C(\Br)CCl | 8.2% (active) | -25.4% (active) | 0.995% (active) | 62.1% | -47.1% (active) | 148% | 11.5% | -94.2% (active) | 23.5% | -40.4% (active) | 1.25% (active) | 70.2% | 3.99% (active) | -73.6% (active) | – | -82.3% (active) | 89.8% | -5.61% (active) |
| Nc1nc(N)c(N=Nc2c(Br)cc(S(N)(=O)=O)cc2Br)c(N)n1 | 34.5% | 106% | 98.4% | 109% | 124% | 108% | 105% | 73.1% | 95.1% | 107% | 88.6% | 100% | 48.3% | 98% | 68.6% | 103% | 100% | 61.3% |
| C=CC[P+](c1ccccc1)(c1ccccc1)c1ccccc1 | 35.7% | 6.29% (active) | 45.8% | 77% | 46% | 70.8% | 73.2% | 32% | 79.4% | 112% | 16.5% | 47.5% | 32.3% | 79.7% | 27.2% | 36.7% | 51.7% | 31.3% |
| COc1cccc(C2C3=C(COC3=O)N(CCO)c3cc4c(cc32)CCC4)c1 (centres undefined) | 29.4% | 28.1% | 20.9% | 32.9% | 10.3% | 20.9% | 8.37% (active) | -46% (active) | 2.16% (active) | -43.2% (active) | 77.7% | 1.24% (active) | -32.7% (active) | 18.8% | 9.39% (active) | -9.32% (active) | -20.6% (active) | -42.8% (active) |
